Data published in PubChem BioAssay.

Experiments:
[1] = system: Human papillomavirus type 1a protein E7 (residues 44-93); test: HPV1a E7 fragment binders on microarrays, primary screen, biochemical, small-molecule microarray, residues 44-93, 635 nm fluorescence (AID 1108); details: small-molecule microarray binding, fluorescence 635 nm; higher = more signal;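 note: E7 fragment applied at 1 µg/mL in TBST for 1 h at 4 C; score combines spot fluorescence with its signal to noise ratio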
[2] = modulators of HCV replicon luciferase signal, primary screen, HCV replication inhibitor project, Huh7 cells, luciferase reporter (AID 1109); details: 48 h, higher = more signal;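 note: huh7 hepatoma cells harbouring a luciferase neomycin HCV replicon reporter; luciferase luminescence as measure of HCV replicon replication; test concentration not given here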
[3] = target: Left-right determination factor 2 (Homo sapiens) (UniProt O00292); test: LEFTY2 binders on small-molecule microarrays, primary screen, biochemical, small-molecule microarray, 635 nm fluorescence scan (AID 1110); details: LEFTY2 binding, higher = more signal
[4] = target: Calmodulin-1 (Homo sapiens) (UniProt P0DP23); test: CALM1 binders on microarrays, EGTA buffer, profiling panel, biochemical, small-molecule microarray, Cy5-labelled CALM1 (AID 1111); details: Cy5-CALM1 binding fluorescence, higher = more signal;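 note: labelled calmodulin applied in Tris saline Tween buffer holding calcium plus EGTA and DTT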
[5] = target: Calmodulin-1 (Homo sapiens) (UniProt P0DP23); test: calcium-bound CALM1 binders on microarrays, profiling panel, artefact control for SMM control-protein annotation, biochemical, small-molecule microarray, Cy5-labelled CALM1, plus calcium (AID 1112); details: Cy5-CALM1 binding fluorescence, higher = more signal;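 note: score merges spot fluorescence with signal to noise from triplicate slides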
[6] = small-molecule microarray binders of probe aWnt5a, primary screen, biochemical, biotinylated probe, 635/667 nm fluorescence (AID 1113); details: higher = more signal;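 note: score merges 667 nm fluorescence intensity with signal-to-noise per printed feature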
[7] = small-molecule microarray binders of probe aShh, primary screen, biochemical, biotinylated probe, 635/667 nm fluorescence (AID 1114); details: higher = more signal;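 note: probe is biotin-labelled aShh protein from a stem cell growth factor screen; measures binding of labelled protein to compounds printed on the slide; score merges feature fluorescence at 667 nm with signal-to-noise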
[8] = small-molecule microarray binders of probe aNog, primary screen, biochemical, biotinylated probe, 635/667 nm fluorescence (AID 1115); details: higher = more signal;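 note: probe is biotinylated aNog protein used at 0.15 µg/mL for 1 h at 4 C; z-score combines 667 nm fluorescence of each spot with its signal to noise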
[9] = target: Torsin-1A-interacting protein 1 (Homo sapiens) (UniProt Q5JTV8); test: LAP1 binders from COS7 cell lysate, primary screen, small-molecule microarray, 635/667 nm fluorescence (AID 1116); details: COS7-hLAP1 lysate binding, 635 nm fluorescence, higher = more signal
[10] = target: Alpha-bungarotoxin (Bungarus multicinctus) (UniProt P60615); test: alpha-bungarotoxin binders on microarray, profiling panel, artefact control for SMM control protein annotation, biochemical, small-molecule microarray, Alexa647 label, 635/667 nm fluorescence (AID 1117); details: alpha-BTX-A647 binding fluorescence, higher = more signal
Sequence of Alpha-bungarotoxin (Bungarus multicinctus) (P60615 whole entry, looked up): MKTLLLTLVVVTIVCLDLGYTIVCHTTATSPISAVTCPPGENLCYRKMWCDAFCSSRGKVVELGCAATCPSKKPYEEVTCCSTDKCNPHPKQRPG

Sequence of Left-right determination factor 2 (Homo sapiens) (O00292 whole entry, looked up): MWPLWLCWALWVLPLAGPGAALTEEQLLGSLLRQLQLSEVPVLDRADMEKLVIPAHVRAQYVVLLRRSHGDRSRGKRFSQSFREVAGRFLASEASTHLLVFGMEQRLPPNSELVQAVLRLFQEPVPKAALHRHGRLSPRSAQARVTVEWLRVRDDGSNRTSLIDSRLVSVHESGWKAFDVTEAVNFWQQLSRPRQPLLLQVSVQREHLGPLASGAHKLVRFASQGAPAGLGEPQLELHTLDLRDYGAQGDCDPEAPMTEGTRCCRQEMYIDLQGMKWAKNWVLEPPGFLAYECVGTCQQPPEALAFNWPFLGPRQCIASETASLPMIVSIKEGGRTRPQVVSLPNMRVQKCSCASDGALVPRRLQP
Sequence of Torsin-1A-interacting protein 1 (Homo sapiens) (Q5JTV8 whole entry, looked up): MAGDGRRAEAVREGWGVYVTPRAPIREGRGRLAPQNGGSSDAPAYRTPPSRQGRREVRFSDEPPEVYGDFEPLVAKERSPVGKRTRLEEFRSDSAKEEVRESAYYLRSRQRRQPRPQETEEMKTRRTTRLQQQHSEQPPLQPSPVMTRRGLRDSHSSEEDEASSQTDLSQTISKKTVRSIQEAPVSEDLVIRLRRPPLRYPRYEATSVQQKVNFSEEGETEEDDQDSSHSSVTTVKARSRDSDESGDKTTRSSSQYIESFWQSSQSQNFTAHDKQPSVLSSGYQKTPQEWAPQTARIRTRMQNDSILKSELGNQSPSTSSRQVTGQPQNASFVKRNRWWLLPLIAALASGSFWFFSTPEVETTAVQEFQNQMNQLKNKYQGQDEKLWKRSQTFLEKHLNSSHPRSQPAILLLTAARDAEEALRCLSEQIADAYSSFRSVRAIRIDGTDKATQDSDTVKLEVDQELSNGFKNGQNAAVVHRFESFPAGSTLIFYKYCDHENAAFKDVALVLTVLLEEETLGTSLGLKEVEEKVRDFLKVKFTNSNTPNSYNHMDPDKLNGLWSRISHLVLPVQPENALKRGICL

Row | SMILES | composite z-score [1] | z-score [2] | composite z-score [3] | composite z-score [4] | composite z-score [5] | composite z-score [6] | composite z-score [7] | composite z-score [8] | composite z-score [9] | composite z-score [10]
1 | Cc1ccc([C@@H]2C[C@@H](Sc3ccccc3)[C@H](C(=O)O)CN2S(=O)(=O)c2ccc(C)cc2)cc1 | 1.47 | -0.733 | 0.0973 | 1.66 | 0.481 | 0.0219 | 0.408 | 1.55 | 1.17 | 1.69
2 | CCOC(=O)[C@H]1C/C=C/C[C@H](C(=O)OCC)C(=O)O[C@H]2[C@@H](OC)O[C@H](CO)[C@@H](OC(=O)c3c(OC)cccc3OC)[C@@H]2OC1=O | -0.908 | -3.32 | 0.204 | 0.34 | 0.208 | -0.126 | 0.244 | 0.65 | 0.11 | 1.1
3 | CC(C)C(=C=CC[C@@H](O)c1ccc(OCCO)cc1)C[C@@H](O)c1ccccn1 | 0.323 | -0.218 | 1.21 | -0.315 | -0.113 | -0.0721 | -0.0709 | -0.0926 | 1.08 | -0.0878
4 | C=C(CCCC)/C(=C/C[C@@H](OC(=O)c1ccncc1)c1ccc(OCCO)cc1)c1cc(C(=O)OC)ccc1OC | 1.41 | -1.91 | -0.0304 | 0.168 | -0.959 | -0.166 | -0.138 | -0.144 | 0.883 | 0.311
5 | COc1ccc(CCNC(=O)[C@@]2(Sc3ccc(C)cc3)CC(=O)N(C(C)C)[C@@H]2c2ccc(CO)cc2I)cc1 | 0.536 | -2.41 | -1.09 | -0.434 | 0.428 | -0.225 | -0.0553 | 0.905 | 0.341 | -0.333
6 | CCS[C@H]1[C@@H](C(=O)O)[C@H](c2ccc(C)cc2)N(S(=O)(=O)c2ccc(C)cc2)[C@@H]1CC | 1.39 | 0.841 | 0.0041 | 0.83 | 0.0072 | -0.1 | -0.0035 | 1.11 | 0.827 | 0.834
7 | O=C1O[C@H](c2ccccc2)[C@H](c2ccccc2)N2[C@H]1[C@@H](C(=O)N1CCCCCCC1)[C@]1(C(=O)Nc3ccc(C#CC4=CCCCC4)cc31)[C@H]2c1ccc(OCCO)cc1 | 1.54 | -2.06 | 1.63 | 2.6 | 1.28 | 1.32 | 3.1 | 2.93 | 3.47 | 3.42
8 | COCCOC(=O)N1C(=O)[C@@]2(c3cc(C#CC4(O)CCCCCC4)ccc31)[C@H](c1ccccc1OCCO)N1[C@H](c3ccccc3)[C@H](c3ccccc3)OC(=O)[C@H]1[C@@H]2C(=O)N1CCN(c2ncccn2)CC1 | 0.0525 | -2.18 | 0.46 | 0.156 | -0.0855 | -0.0944 | 0.0328 | 0.612 | 1.35 | 0.509
9 | CC(C)C[C@@H]1NC(=O)[C@@H]2C[C@H](C(=O)NCc3ccc(F)cc3)[C@H](c3cccc(OCCO)c3)N2C1=O | 0.0179 | -0.992 | 0.0533 | 0.217 | 0.0115 | -0.31 | 0.147 | -0.0315 | 0.172 | -0.41
10 | CC(C)NC(=O)[C@@]1(C)c2ccccc2C(=O)N(Cc2cc(C(F)(F)F)cc(C(F)(F)F)c2)[C@H]1c1ccc(CO)cc1 | 1.02 | -0.319 | -0.826 | 0.226 | 0.764 | -0.101 | -0.0398 | 1.07 | 0.454 | -0.361
11 | COc1cc2c(cc1O)C(C1CC1)N(Cc1sc3ccccc3c1Cl)CC2 (stereo not given) | 1.39 | -2.87 | -0.423 | 0.131 | 0.469 | -0.0977 | 0.0062 | 0.173 | 1.26 | 0.281
12 | COCCOC(=O)N1C(=O)[C@@]2(c3ccccc31)[C@H](c1ccccc1OCCO)N1[C@H](c3ccccc3)[C@H](c3ccccc3)OC(=O)[C@H]1[C@@H]2C(=O)N1CCN(c2ncccn2)CC1 | 0.771 | -2.73 | 0.567 | 1.69 | 0.614 | -0.096 | 0.199 | 0.441 | 1.24 | 1.46
13 | COc1cc2c(cc1OC)CN(C(=O)[C@H]1[C@@H]3C(=O)O[C@@H](c4ccccc4)[C@@H](c4ccccc4)N3[C@@H](c3ccc(O)cc3)[C@]13C(=O)Nc1ccc(C#CCCO)cc13)CC2 | 1.4 | -0.838 | -0.0265 | 0.382 | 0.0412 | -0.0403 | -0.0553 | -0.472 | 0.469 | 1.04
14 | C=CCOC(=O)[C@H]1[C@@H]2C(=O)O[C@@H](c3ccccc3)[C@@H](c3ccccc3)N2[C@@H](c2ccc(OCCOC(=O)[C@@H]3C[C@@H]4C(=O)N[C@@H](CC(C)C)C(=O)N4[C@@H]3c3ccc(O)cc3)cc2)[C@]12C(=O)Nc1ccccc12 | 1.12 | -1.47 | 0.701 | 2.5 | 0.137 | 0.0044 | 0.14 | 0.938 | 1.75 | 1.6
15 | COC(=O)[C@@]1(Cc2ccc(OC)cc2)[C@H]2c3cc(C(=O)N(C)C)n(Cc4ccc(S(C)(=O)=O)cc4)c3C[C@H]2CN1C(=O)c1ccccc1 | 1.41 | -1.63 | -0.0612 | 1.36 | 0.798 | -0.242 | -0.405 | -0.21 | 1.28 | -0.0416
16 | C=CCOC(=O)[C@H]1[C@@H]2C(=O)O[C@@H](c3ccccc3)[C@@H](c3ccccc3)N2[C@@H](c2ccc(OCCOC(=O)[C@@H]3C[C@@H]4C(=O)N[C@@H](CCCCNC(C)=O)C(=O)N4[C@@H]3c3ccc(O)cc3)cc2)[C@]12C(=O)Nc1ccccc12 | 1.32 | -0.413 | 0.515 | 1.72 | 0.365 | -0.0704 | 0.196 | 0.45 | 0.622 | 2.51
17 | CC1CC/C=C\[C@H]2OC34C=CCN(C(C)(C)C)C(=O)[C@H]3N(C(C)CO)C(=O)[C@@H]4C2C(=O)O1 (stereo not given in full) | -0.864 | -1.4 | -0.442 | -1.19 | -1.23 | -0.124 | -0.0011 | -0.219 | -0.23 | -0.942
